Measurements published in ChEMBL document CHEMBL1961873, “Compounds: GSK PKIS; Assays: Nanosyn kinase panel” (2012).

How the values were obtained:
[1] = molecular target: Death-associated protein kinase 1 (Homo sapiens) (UniProt P53355); conditions: at 1 µM;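 further: each value is a mean inhibition figure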
[2] = molecular target: T1, Serine/threonine-protein kinase DCLK2 (Homo sapiens) (UniProt Q8N568); conditions: at 0.1 µM
T1 sequence (whole entry): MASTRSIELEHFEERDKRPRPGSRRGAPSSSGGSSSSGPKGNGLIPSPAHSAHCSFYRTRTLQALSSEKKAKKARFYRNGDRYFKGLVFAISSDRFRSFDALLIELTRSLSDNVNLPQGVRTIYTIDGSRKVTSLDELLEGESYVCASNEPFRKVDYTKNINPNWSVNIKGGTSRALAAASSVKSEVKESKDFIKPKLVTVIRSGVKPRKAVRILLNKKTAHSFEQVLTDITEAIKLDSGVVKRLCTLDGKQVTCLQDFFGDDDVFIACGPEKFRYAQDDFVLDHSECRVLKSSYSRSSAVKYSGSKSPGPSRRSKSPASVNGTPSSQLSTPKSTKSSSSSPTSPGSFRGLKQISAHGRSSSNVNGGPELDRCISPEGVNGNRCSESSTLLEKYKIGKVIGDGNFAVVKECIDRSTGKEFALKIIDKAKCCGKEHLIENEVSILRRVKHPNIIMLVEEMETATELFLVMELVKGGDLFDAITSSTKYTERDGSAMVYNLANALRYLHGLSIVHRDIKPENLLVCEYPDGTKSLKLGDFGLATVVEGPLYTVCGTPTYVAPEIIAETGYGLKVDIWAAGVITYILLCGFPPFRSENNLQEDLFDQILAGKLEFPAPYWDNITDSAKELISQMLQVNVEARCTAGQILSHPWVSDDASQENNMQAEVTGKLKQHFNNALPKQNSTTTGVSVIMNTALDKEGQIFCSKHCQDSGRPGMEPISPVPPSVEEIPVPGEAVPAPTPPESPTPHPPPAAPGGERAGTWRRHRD

[3] = molecular target: T1, Serine/threonine-protein kinase DCLK2 (Homo sapiens); conditions: at 1 µM
[4] = molecular target: MAP kinase-activated protein kinase 2 (Homo sapiens) (UniProt P49137); conditions: at 0.1 µM
Chain of MAP kinase-activated protein kinase 2 (Homo sapiens) (P49137 whole entry, looked up): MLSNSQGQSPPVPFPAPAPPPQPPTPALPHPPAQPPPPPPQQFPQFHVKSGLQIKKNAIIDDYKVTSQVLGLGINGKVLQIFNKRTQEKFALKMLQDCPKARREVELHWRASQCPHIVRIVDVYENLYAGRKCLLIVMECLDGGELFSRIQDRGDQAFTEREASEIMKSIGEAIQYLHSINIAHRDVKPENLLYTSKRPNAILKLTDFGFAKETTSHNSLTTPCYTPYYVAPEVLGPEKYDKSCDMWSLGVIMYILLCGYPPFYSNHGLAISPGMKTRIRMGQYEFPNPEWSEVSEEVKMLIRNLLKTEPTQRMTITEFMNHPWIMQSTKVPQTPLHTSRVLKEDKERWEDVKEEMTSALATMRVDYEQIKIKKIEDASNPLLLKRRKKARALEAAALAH

[5] = molecular target: MAP kinase-activated protein kinase 2 (Homo sapiens) (UniProt P49137); conditions: at 1 µM
[6] = molecular target: MAP kinase-activated protein kinase 3 (Homo sapiens) (UniProt Q16644); conditions: at 0.1 µM
Chain of MAP kinase-activated protein kinase 3 (Homo sapiens) (Q16644 whole entry, looked up): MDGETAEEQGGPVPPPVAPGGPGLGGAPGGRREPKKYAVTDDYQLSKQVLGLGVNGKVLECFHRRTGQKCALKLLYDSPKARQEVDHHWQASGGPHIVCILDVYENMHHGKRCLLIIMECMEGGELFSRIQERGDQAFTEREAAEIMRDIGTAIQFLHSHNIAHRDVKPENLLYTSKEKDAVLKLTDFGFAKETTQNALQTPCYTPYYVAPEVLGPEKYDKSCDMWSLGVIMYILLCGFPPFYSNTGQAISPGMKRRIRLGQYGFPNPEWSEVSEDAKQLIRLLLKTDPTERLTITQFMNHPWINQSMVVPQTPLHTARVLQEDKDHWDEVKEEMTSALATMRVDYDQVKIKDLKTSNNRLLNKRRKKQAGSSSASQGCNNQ

[7] = molecular target: MAP kinase-activated protein kinase 3 (Homo sapiens) (UniProt Q16644); conditions: at 1 µM
[8] = molecular target: Serine/threonine-protein kinase MARK1 (Homo sapiens) (UniProt Q9P0L2); conditions: at 0.1 µM
Chain of Serine/threonine-protein kinase MARK1 (Homo sapiens) (Q9P0L2 whole entry, looked up): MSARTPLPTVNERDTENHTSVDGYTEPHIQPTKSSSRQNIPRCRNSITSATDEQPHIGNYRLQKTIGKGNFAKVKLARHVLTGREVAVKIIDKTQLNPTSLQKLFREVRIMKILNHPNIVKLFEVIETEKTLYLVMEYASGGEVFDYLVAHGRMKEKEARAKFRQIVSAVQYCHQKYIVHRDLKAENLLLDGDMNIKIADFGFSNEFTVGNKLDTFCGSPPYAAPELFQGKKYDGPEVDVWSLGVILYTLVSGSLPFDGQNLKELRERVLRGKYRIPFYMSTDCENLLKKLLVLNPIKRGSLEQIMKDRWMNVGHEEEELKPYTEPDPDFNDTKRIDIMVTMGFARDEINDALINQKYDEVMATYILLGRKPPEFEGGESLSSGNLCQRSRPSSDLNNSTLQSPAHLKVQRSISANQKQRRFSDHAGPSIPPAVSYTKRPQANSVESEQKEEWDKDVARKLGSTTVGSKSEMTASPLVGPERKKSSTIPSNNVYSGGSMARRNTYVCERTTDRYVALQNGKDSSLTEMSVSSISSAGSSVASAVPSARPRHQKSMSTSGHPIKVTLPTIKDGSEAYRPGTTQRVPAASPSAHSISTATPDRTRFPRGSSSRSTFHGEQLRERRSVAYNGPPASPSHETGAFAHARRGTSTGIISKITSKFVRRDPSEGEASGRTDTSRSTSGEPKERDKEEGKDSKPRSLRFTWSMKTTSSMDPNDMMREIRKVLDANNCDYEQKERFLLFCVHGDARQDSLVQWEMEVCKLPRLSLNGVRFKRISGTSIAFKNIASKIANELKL

[9] = molecular target: Serine/threonine-protein kinase MARK1 (Homo sapiens) (UniProt Q9P0L2); conditions: at 1 µM
[10] = molecular target: MAP/microtubule affinity-regulating kinase 3 (Homo sapiens) (UniProt P27448); conditions: at 0.1 µM
Chain of MAP/microtubule affinity-regulating kinase 3 (Homo sapiens) (P27448 whole entry, looked up): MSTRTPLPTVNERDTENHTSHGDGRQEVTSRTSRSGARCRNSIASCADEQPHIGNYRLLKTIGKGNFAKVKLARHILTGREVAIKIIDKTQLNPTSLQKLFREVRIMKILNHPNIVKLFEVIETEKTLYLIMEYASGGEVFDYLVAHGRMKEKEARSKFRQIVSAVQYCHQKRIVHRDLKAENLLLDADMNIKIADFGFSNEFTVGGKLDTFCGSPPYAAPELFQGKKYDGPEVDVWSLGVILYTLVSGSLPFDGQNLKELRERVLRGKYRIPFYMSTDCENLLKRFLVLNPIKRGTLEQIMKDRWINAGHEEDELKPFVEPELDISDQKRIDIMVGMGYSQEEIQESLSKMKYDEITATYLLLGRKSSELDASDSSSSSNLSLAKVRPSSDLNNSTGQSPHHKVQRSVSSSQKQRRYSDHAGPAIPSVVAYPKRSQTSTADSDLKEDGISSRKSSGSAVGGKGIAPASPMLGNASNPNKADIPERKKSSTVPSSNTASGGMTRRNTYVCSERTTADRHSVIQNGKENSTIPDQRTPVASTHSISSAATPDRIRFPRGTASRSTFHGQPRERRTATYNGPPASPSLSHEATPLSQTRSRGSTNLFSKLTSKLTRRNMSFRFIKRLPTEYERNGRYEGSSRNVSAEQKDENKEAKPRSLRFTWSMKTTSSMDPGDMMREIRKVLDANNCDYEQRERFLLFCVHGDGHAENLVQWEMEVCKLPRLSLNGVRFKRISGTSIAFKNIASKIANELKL

[11] = molecular target: MAP/microtubule affinity-regulating kinase 3 (Homo sapiens) (UniProt P27448); conditions: at 1 µM
[12] = molecular target: T2, MAP/microtubule affinity-regulating kinase 4 (Homo sapiens) (UniProt Q96L34); conditions: at 0.1 µM
T2 sequence (whole entry): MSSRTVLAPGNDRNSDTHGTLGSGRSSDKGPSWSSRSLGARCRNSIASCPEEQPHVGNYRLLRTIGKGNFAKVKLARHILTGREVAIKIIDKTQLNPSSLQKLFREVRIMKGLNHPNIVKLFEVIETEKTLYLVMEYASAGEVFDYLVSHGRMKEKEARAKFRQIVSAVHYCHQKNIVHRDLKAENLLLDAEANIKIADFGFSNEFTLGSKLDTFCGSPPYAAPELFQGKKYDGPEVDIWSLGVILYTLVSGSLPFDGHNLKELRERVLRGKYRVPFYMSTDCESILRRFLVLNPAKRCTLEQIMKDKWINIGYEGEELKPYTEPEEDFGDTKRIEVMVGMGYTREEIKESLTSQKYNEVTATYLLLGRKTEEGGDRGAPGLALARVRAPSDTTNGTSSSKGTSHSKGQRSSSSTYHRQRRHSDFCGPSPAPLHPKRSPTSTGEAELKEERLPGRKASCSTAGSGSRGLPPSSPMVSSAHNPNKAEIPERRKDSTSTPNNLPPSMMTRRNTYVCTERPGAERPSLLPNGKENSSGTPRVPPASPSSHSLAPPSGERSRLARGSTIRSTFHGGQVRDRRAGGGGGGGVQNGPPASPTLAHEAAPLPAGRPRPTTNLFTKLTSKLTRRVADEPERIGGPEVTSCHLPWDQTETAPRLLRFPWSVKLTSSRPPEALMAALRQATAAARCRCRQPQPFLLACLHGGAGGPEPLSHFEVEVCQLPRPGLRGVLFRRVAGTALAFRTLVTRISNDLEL

[13] = molecular target: T2, MAP/microtubule affinity-regulating kinase 4 (Homo sapiens); conditions: at 1 µM
[14] = molecular target: Maternal embryonic leucine zipper kinase (Homo sapiens) (UniProt Q14680); conditions: at 0.1 µM
Chain of Maternal embryonic leucine zipper kinase (Homo sapiens) (Q14680 whole entry, looked up): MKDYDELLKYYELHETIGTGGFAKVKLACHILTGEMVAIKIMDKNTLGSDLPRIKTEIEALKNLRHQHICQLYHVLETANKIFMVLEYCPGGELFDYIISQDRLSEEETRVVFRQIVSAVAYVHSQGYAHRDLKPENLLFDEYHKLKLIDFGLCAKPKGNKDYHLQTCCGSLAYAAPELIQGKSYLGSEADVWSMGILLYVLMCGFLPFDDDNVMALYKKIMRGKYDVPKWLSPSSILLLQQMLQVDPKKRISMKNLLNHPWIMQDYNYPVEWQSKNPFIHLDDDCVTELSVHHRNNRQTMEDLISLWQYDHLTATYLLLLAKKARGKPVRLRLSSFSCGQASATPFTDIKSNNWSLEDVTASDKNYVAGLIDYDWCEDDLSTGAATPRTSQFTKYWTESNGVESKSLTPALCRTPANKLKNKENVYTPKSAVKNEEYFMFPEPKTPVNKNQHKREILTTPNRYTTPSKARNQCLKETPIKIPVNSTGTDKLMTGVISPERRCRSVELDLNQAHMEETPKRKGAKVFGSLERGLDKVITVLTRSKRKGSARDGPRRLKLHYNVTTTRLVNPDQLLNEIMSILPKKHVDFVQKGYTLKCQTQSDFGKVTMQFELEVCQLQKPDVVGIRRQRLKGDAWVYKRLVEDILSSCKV

[15] = molecular target: Maternal embryonic leucine zipper kinase (Homo sapiens) (UniProt Q14680); conditions: at 1 µM
[16] = molecular target: MAP kinase-interacting serine/threonine-protein kinase 1 (Homo sapiens) (UniProt Q9BUB5); conditions: at 0.1 µM
Chain of MAP kinase-interacting serine/threonine-protein kinase 1 (Homo sapiens) (Q9BUB5 whole entry, looked up): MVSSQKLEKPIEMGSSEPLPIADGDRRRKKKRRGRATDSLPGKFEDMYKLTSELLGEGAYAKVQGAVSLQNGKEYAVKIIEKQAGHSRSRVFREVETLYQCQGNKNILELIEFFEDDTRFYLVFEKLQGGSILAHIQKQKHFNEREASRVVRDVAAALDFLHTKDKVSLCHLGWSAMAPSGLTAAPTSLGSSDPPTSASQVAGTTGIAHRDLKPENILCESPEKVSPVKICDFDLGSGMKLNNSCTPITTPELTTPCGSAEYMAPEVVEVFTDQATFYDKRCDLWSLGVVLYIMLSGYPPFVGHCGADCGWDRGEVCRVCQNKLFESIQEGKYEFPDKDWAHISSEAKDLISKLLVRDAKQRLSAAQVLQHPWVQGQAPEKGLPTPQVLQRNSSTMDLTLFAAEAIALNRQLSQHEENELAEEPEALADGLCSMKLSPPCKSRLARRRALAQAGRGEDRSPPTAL

[17] = molecular target: MAP kinase-interacting serine/threonine-protein kinase 1 (Homo sapiens) (UniProt Q9BUB5); conditions: at 1 µM
[18] = molecular target: MAP kinase-interacting serine/threonine-protein kinase 2 (Homo sapiens) (UniProt Q9HBH9); conditions: at 0.1 µM
Chain of MAP kinase-interacting serine/threonine-protein kinase 2 (Homo sapiens) (Q9HBH9 whole entry, looked up): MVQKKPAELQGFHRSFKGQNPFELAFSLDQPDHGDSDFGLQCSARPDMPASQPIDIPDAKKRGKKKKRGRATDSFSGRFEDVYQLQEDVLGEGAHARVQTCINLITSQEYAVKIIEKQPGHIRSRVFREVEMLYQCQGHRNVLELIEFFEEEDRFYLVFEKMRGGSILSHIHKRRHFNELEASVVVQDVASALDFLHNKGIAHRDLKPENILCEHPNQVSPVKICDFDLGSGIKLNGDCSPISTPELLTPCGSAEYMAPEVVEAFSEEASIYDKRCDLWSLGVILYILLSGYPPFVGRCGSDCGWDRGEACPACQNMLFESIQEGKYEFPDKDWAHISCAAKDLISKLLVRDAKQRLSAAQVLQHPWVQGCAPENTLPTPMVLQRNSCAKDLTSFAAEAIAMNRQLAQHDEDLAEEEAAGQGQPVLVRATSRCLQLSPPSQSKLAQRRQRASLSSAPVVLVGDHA

[19] = molecular target: MAP kinase-interacting serine/threonine-protein kinase 2 (Homo sapiens) (UniProt Q9HBH9); conditions: at 1 µM
[20] = molecular target: Serine/threonine-protein kinase MARK2 (Homo sapiens) (UniProt Q7KZI7); conditions: at 0.1 µM;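 further: mean percent inhibition of PAR-1Balpha kinase activity, reported from the GSK PKIS screen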
Chain of Serine/threonine-protein kinase MARK2 (Homo sapiens) (Q7KZI7 whole entry): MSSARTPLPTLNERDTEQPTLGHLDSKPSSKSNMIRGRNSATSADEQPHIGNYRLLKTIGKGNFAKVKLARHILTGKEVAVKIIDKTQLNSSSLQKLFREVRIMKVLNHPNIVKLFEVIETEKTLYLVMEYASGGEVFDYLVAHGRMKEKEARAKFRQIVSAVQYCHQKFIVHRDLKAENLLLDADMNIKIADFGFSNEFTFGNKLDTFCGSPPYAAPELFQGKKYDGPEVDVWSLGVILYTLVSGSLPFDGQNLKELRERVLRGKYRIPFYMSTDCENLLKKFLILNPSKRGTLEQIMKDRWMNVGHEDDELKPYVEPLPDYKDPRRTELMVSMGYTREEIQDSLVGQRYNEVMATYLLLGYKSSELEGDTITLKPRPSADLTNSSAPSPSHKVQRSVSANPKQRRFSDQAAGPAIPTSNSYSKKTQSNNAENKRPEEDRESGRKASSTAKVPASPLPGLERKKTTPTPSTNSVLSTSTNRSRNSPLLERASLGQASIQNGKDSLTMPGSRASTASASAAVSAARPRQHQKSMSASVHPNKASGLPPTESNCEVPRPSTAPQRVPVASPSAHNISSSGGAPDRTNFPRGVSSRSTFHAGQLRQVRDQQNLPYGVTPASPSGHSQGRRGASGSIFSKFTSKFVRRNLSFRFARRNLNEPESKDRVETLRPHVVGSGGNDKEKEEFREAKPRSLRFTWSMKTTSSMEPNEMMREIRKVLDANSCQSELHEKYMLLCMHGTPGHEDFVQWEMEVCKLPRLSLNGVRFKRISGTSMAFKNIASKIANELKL

| Structure (SMILES) | inhibition [1] [%] | inhibition [2] [%] | inhibition [3] [%] | inhibition [4] [%] | inhibition [5] [%] | inhibition [6] [%] | inhibition [7] [%] | inhibition [8] [%] | inhibition [9] [%] | inhibition [10] [%] | inhibition [11] [%] | inhibition [12] [%] | inhibition [13] [%] | inhibition [14] [%] | inhibition [15] [%] | inhibition [16] [%] | inhibition [17] [%] | inhibition [18] [%] | inhibition [19] [%] | inhibition [20] [%] |
| --- | --- | --- | --- | --- | --- | --- | --- | --- | --- | --- | --- | --- | --- | --- | --- | --- | --- | --- | --- | --- |
| CN(C)CCOc1ccc(-c2nc(-c3ccncc3)c(-c3ccc4c(c3)CC/C4=N\O)[nH]2)cc1 | 5.09 | 0.7 | 1.55 | 1.68 | 2.27 | 2.57 | 4.19 | 2.54 | 3.97 | 2.63 | 4.44 | 0.44 | 2.12 | 1.61 | 3.61 | 1.3 | 7.41 | 1.42 | 5.3 | 1.34 |
| Fc1ccc(-c2cc(-c3c[nH]nc3-c3ccccn3)ccn2)cc1 | 3.05 | 1.09 | -1.86 | 2.53 | 2.72 | 7.67 | 18.4 | 4.11 | 3.39 | 2.52 | 0.81 | 1.12 | 1.84 | 0.52 | 7.4 | 4.46 | 10.4 | 2.83 | 6.06 | -3.26 |
| CC(=O)Nc1cccc(C#Cc2cncnc2Nc2ccc(OCc3cccc(F)c3)c(Cl)c2)c1 | -5.4 | 2.03 | -0.73 | -2.08 | -2.08 | -4.18 | -2.89 | 1.42 | 0.83 | 3.81 | 4.64 | 0.9 | 0.69 | 1.32 | 1.11 | 2.02 | 15.4 | 1.16 | 6.2 | -0.32 |
| NS(=O)(=O)c1ccc(N/N=C2\C(=O)Nc3ccc4ncccc4c32)cc1 | 63 | -1.4 | 7.76 | 0.89 | 1.9 | 2.79 | 3.84 | 12.8 | 52.9 | 8.25 | 40.9 | 11.4 | 52 | 50.3 | 93.4 | 4 | 19.4 | 2.52 | 20.4 | 5.97 |
| N#Cc1c(NC(=O)c2ccc(F)cc2)sc2c1CCCC2 | 0.36 | 0 | 5.74 | 0.34 | -0.56 | 0.8 | 0.7 | 1.17 | 0.93 | -0.62 | 1.66 | 0.11 | 1.29 | 0.18 | 5.26 | 0.47 | 1.91 | 0.57 | 1.1 | 0.6 |
| Fc1ccc(-c2nn3ccccc3c2-c2ccncc2)cc1 | 0.99 | 1.01 | -2.66 | 0.22 | 0 | 14.4 | 28.4 | 1.76 | 2.2 | 1 | -0.24 | 0.11 | -0.34 | 3.07 | 6.94 | 0.31 | 3.36 | -0.39 | 3.58 | -0.63 |
| Fc1cccc(COc2ccc(Nc3ncnc4sc(-c5ccco5)cc34)cc2Cl)c1 | 11.1 | -1.11 | 4.98 | 5.73 | 4.4 | 9.64 | 11 | 2.72 | 5.69 | 3.1 | 4.54 | 2.34 | 3.94 | 5.07 | 1.45 | 1.99 | 10.1 | -0.22 | 15.1 | 1.08 |
| COC(=O)Nc1nc2ccc(Oc3ccc(NC(=O)Nc4cccc(Cl)c4)cc3)cc2[nH]1 | -0.2 | -0.66 | 0.75 | -0.07 | -0.56 | 3.71 | 4.53 | 0.33 | 2.88 | 0.27 | -0.32 | -0.16 | 0.01 | 1.24 | -2.93 | 1.78 | 4.14 | -1.23 | 0.19 | -0.4 |
| COc1cc(N2CCN(C(C)C)CC2)ccc1Nc1nc(Nc2ccc(F)cc2C(N)=O)c2cc[nH]c2n1 | 46 | -0.62 | 8.47 | 0.94 | 5.03 | 3.04 | 7.11 | 7.7 | 47.7 | 12.3 | 67.4 | 4.23 | 37.8 | 18 | 78.3 | 0.9 | 1.83 | 1.81 | 8.99 | 5.75 |
| CC(=O)NCc1cccc(C#Cc2cncnc2Nc2ccc(OCc3cccc(F)c3)c(Cl)c2)c1 | -8.59 | 1.43 | 6.49 | -2.58 | -3.05 | -4.92 | -5.42 | 1.88 | 2.89 | 1.71 | 1.66 | 2.33 | 3.13 | 0.79 | 2.93 | 3.79 | 32.1 | 2.64 | 11.8 | 0.37 |
| CNC(=O)c1cc(-c2ccc(F)cc2)cc(-c2ccc(S(=O)(=O)N3CCCC3)cc2)c1N | 9.63 | -1.53 | -0.01 | 4.47 | 5.35 | 7.55 | 9.54 | 2.14 | 3.58 | 1.73 | 2.91 | 0.61 | 1.19 | 4.19 | 3.17 | 0.63 | 0.76 | -0.84 | -0.59 | 2.35 |
| Cc1ccc(O)cc1Nc1ccnc2cc(-c3ccccn3)ccc12 | 5.29 | 1.56 | 2.1 | 1.91 | 1.68 | 7.63 | 19.4 | 4.13 | 6.28 | 4.39 | 10.8 | 2.1 | 3.98 | 1.72 | 3.79 | 3.8 | 6.21 | 1.72 | 4.94 | 0.54 |
| Nc1ncc(-c2cccc(S(N)(=O)=O)c2)c2scc(-c3ccc(F)c(Cl)c3)c12 | 3.2 | 0.41 | 0.61 | 1.76 | 1.12 | 6 | 15.7 | 3.57 | 5.62 | -0.65 | 5.19 | 3.07 | 5.58 | 5.13 | 2.9 | 3.42 | 4.48 | 1.7 | 6.22 | 0.24 |
| Fc1ccc(-c2nn3ncccc3c2-c2ccnc(Nc3ccc4c(c3)OCCO4)n2)cc1 | 2.12 | 1.43 | -0.42 | 1.56 | 1.39 | 34.4 | 37.8 | 1.97 | 3.47 | 4.24 | -0.42 | 2.21 | 2.65 | 3.62 | 9.58 | 3.01 | 4.06 | 0.58 | -0.01 | -1.3 |
